Screening data (PubChem)
This is a sample that favours compounds with a hit; in the whole collection about 1.1% have one here.
PKA-R2B act: activators of human PKA-R2B complex. PKA-R2B holoenzyme dissociation, Cy5-IP20 fluorescence polarization; R2B truncated from residue 108, S112A mutant; 0% DMSO only, 100% 113 µM cGMP. activation, % at 11.4 µM. P22694+P31323. actives 0.079% (n = 340,000). AID 504700;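 active = activation above a cutoff set at the mean over all compounds plus 3 SD, cut at about 18% in these data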;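 note: higher means more holoenzyme dissociation and a rise in polarization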
Target sequence (P31323 whole entry, looked up, other chains not shown, the tested form may be a part): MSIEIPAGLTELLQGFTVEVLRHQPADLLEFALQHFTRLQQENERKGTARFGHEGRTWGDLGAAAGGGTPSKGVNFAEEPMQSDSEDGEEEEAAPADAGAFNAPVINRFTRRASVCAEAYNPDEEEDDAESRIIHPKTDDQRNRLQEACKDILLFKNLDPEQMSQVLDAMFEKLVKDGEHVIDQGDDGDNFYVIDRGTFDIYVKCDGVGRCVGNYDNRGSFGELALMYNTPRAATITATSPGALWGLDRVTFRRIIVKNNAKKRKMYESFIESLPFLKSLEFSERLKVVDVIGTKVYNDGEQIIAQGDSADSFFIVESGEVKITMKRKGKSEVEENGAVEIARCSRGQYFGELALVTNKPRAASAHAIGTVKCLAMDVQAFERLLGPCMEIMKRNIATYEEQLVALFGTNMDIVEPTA
PKA-R1A activ: PKA-R1A complex activation | P00514+P68181 | PKA-R1A dissociation, Cy5-IP20 fluorescence polarization; scaled: DMSO 0%, 113 µM cGMP 100% | activation, % at 11.4 µM | actives 0.083% (n = 340,000) | AID 504707;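 active = percent activation above the mean of all tested compounds plus 3 SD, cut at about 19% in these data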;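 note: higher means more PKAc released from R1A so a rise in polarization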
MsrA inh: inhibits bovine methionine sulfoxide reductase A | purified bovine MsrA, absorbance read-out | inhibition, % at 15.5 µM | actives 0.75% (n = 360,000) | AID 651718
bovine MsrA act: activates bovine MsrA enzyme; activation, % at 10.6 µM; actives 0.3% (n = 360,000); AID 602163; purified bovine MsrA, absorbance read-out; in the data active = activation above about 7.5%
MsrA conf: bovine MsrA inhibition, confirmed | inhibition, % at 15.5 µM | purified bovine MsrA, absorbance read-out | actives 41% (n = 2,300) | shares compounds with MsrA inh;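 note: coupled to thioredoxin reductase with NADPH and selenocystamine and DMSO as substrate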
Of the large screens only hits and unclear results are named; the others gave an inactive call (follow-up assays come after a bar, where shown). Cut-off read from the data, not from the text of the source, unless noted: active = inhibition above about 4.5%; inactive = the rest.

CCOC(=O)/C(C#N)=C1/C=CN(C)C(C)=N1	MsrA inh 6.6 | MsrA conf 6.0
C/C(=C\C(=O)O)C(=O)Nc1nccs1	none
COCC(=O)N(C)[C@H]1C[C@H]2c3[nH]c4ccccc4c3CCN2C(=O)[C@H]1[C@H](C)O	none
COc1ccc(NC(=O)C2CC(=O)N/C(=N/N=C/c3ccco3)S2)cc1 (centres undefined)	MsrA inh 5.1 (no result: PKA-R2B act, PKA-R1A activ) | MsrA conf 5.1
O=C(O)CSc1nc2sc3c(c2c(=O)n1-c1ccccc1)CCC3	MsrA inh 5.0 | MsrA conf inactive
CC(=O)N1CCN(c2ccc(N3CCN(C(C)=O)[C@H](C)C3)c(C)c2)[C@@H](C)C1	none (no result: PKA-R2B act, PKA-R1A activ, bovine MsrA act)
CCCOc1ccc(/C=C2\SC(=S)N(CC3CCCO3)C2=O)cc1 (centres undefined)	none
CCN(CC)c1ccc(/C=N/NC(=O)c2ccco2)c(O)c1	none
CC1(C)CCCN(C(=O)c2coc(=O)c(Br)c2)C1	MsrA inh 4.9 | MsrA conf inactive
O=C(COC(=O)C1CCN(/C=C/C(=O)C(F)(F)F)CC1)Nc1ccccc1	MsrA inh 4.8 | MsrA conf inactive
O=C1CC(C(=O)N2CCN(S(=O)(=O)c3cccc(F)c3)CC2)CN1Cc1ccccc1Cl (centres undefined)	none
COc1ccc(C(=O)/C=C/Nc2cc(C)on2)cc1	MsrA inh 6.6 | MsrA conf 6.2
O=c1ccc2ccccc2c2ccccc12	none (no result: PKA-R2B act, PKA-R1A activ)
Cn1cccc1/C=N/NC(N)=S	MsrA inh 7.4 | MsrA conf inactive
CCOC(=O)C(=CNc1ccc(C#N)cc1)C(=O)OCC	MsrA inh 7.1 | MsrA conf 5.5
O=[N+]([O-])c1cc([N+](=O)[O-])c(N2CCOCC2)cc1NCc1ccccc1	MsrA inh 36.1 | MsrA conf 35.6
COCC(C)NC(C(=O)Nc1cccc(C(C)=O)c1)c1ccccc1 (centres undefined)	none
O=C(N[C@@H](Cc1cccnc1)C(=O)N1CCC[C@H]1C(=O)NCc1ccccc1)c1ccccc1	none (no result: PKA-R2B act, PKA-R1A activ, bovine MsrA act)
CCOC(=O)C(C(=O)OCC)C(C)(C)/C(C)=N\Nc1ccc([N+](=O)[O-])cc1[N+](=O)[O-]	none
NS(=O)(=O)c1ccc(-c2ccc(/C=N/NC(=O)c3ccccc3O)o2)cc1	MsrA inh 4.9 | MsrA conf inactive
CC(=O)c1ccc(N2CCN(C(=O)C3CCCN(S(=O)(=O)c4c(C)[nH]c(=O)[nH]c4=O)C3)CC2)cc1 (centres undefined)	MsrA inh 4.7 | MsrA conf inactive
O=c1oc2ccccc2c(NCc2ccc(Cl)cc2)c1[N+](=O)[O-]	none
Nc1nnc(CC(=O)N/N=C/c2ccc(-c3ccccc3)o2)s1	MsrA inh 6.6 | MsrA conf 7.9
COC(=O)CSC1=C(C#N)C(=O)NC(c2ccccc2)S1 (centres undefined)	MsrA inh 6.1 | MsrA conf 4.8
COc1cccc(-c2cc3c(-n4cccc4)ncnc3o2)c1	MsrA inh 5.5 | MsrA conf inactive
Cc1ccsc1/C=N/NC(=O)CNC(=O)c1ccco1	none
CC(=NCc1cccc(Cl)c1)c1nc(-c2ccco2)oc1O	MsrA inh 5.9 | MsrA conf inactive
O=C(NCCc1ccc(F)cc1)c1coc(=O)c(Br)c1	MsrA inh 6.0 | MsrA conf 4.8
Nc1ccc(-c2nc3ccc(C(=O)O)cc3s2)cc1	MsrA inh 5.9 | MsrA conf 7.2
Brc1cccc(/C=N/Nc2nn[nH]n2)c1	none
O=C(O)c1ccccc1C(=O)Nc1nccs1	none
Cc1cc(C(=O)O)ccc1-n1c(C)cc(/C=C2\SC(=O)NC2=O)c1C	MsrA inh 5.7 | MsrA conf inactive
CC(C)Nc1c([N+](=O)[O-])c(=O)oc2ccccc12	none
CC(C)(C)OC(=O)N1CCC(NC(=O)c2nc[nH]c2C(=O)NCc2ccccc2)CC1	none
CN1CCCCC(NC(=O)c2ccc3ccccc3c2)C1=O (centres undefined)	none (no result: PKA-R2B act, PKA-R1A activ, bovine MsrA act)
Cc1ccc(C(=O)N/N=C\c2ccc(Br)o2)o1	MsrA inh 6.4 | MsrA conf 6.7
COc1cc(-c2ccc(Nc3ccccc3C(=O)O)c(OC)c2)ccc1Nc1ccccc1C(=O)O	MsrA inh 4.9 | MsrA conf 5.3
COc1cccc(-c2cc(NC=O)c3ncc(-c4cccc(C(=O)NCCN(C)C)c4)n3c2)c1	none (no result: PKA-R2B act, PKA-R1A activ)
O=C(c1ccco1)c1cc2c(ccc3ccccc32)oc1=O	MsrA inh 12.8 | MsrA conf 27.8
C/C(=N\Nc1ccc([N+](=O)[O-])cc1[N+](=O)[O-])C(C)C(C)C (centres undefined)	MsrA inh 16 | MsrA conf 14
Nc1[nH]c(C(=O)c2ccccc2)c(-c2cccc3ccccc23)c1C(=O)NCc1ccc(Cl)cc1Cl	none (no result: PKA-R2B act, PKA-R1A activ, bovine MsrA act)
CCN(CC)c1nc(N)c2c(N)n(-c3ccccc3C)c(=S)c(C#N)c2c1C#N	MsrA inh 8.0 | MsrA conf 9.3
COC(=O)[C@]12C[C@H](CC(=O)N3CCN(C(=O)c4ccco4)CC3)C(=O)N(Cc3ccccc3)C1=C[C@H](C(C)C)O[C@@H]2C1CC1	none (no result: PKA-R2B act, PKA-R1A activ, bovine MsrA act)
O=C(NCc1ccccc1)[C@@H]1CCCN1C(=O)[C@@H]1CCCN1C(=O)c1cccs1	none (no result: PKA-R2B act, PKA-R1A activ)
Cc1cccc(OCC(=O)N(C)c2c(N)n(Cc3ccccc3)c(=O)[nH]c2=O)c1C	none
Cc1nc2c(C)cccn2c1/C(O)=C1\C(=O)C(=O)N(CCN(C)C)C1c1ccco1 (centres undefined)	MsrA inh 4.7 | MsrA conf inactive
NC(=S)N/N=C/c1ccc(-c2ccccc2)o1	MsrA inh 6.7 | MsrA conf inactive
Cc1ccc(F)cc1C(=O)N1CCCC(C)(C(=O)NS(=O)(=O)C2CC2)C1 (centres undefined)	none (no result: PKA-R2B act, PKA-R1A activ)
COc1ccc(/C=N/N=C2/NC(=O)C(CC(=O)NC(N)=O)S2)cc1 (centres undefined)	none
Nc1c([N+](=O)[O-])c(=O)oc2ccccc12	MsrA inh 5.9 | MsrA conf inactive
Cc1nc(N2CCOCC2)sc1C=O	MsrA inh 6.6 | MsrA conf inactive
Cc1cccc(CS(=O)(=O)c2cn(CC(=O)N3CCOCC3)c3ccccc23)c1	none
CCc1cc(-c2[nH]ncc2-c2ccc(OC)cc2)c(O)cc1O	MsrA inh 7.1 | MsrA conf inactive
N#C/C(=C\c1ccco1)C(=O)Nc1ccc(S(N)(=O)=O)cc1	none
Cc1ccc(C(=O)NC2CCCCN(C)C2=O)c(C)c1 (centres undefined)	none (no result: PKA-R2B act, PKA-R1A activ, bovine MsrA act)
Cc1[nH]nc2c1C(c1c[nH]c3ccccc13)C(C#N)=C(N)O2 (centres undefined)	none (no result: PKA-R2B act, PKA-R1A activ)
CC(Nc1cc(N2CCN(S(C)(=O)=O)CC2)ccc1[N+](=O)[O-])c1ccccc1 (centres undefined)	MsrA inh 24.2 | MsrA conf 19.7
Cc1nn(-c2ccccc2)c(-c2ccccc2[N+](=O)[O-])c1CC#N	none (no result: PKA-R2B act, PKA-R1A activ)
Cc1ccsc1/C=N/NC(=O)c1ccco1	MsrA inh 5.6 | MsrA conf 5.8
COc1ccc(CC(=O)N/N=C/c2ccc(-c3cccc(C(=O)O)c3)o2)cc1OC	MsrA inh 5.1 | MsrA conf inactive
